A selection: hits, their analogues and other compounds. The true share with any hit is near 13%.
HCMV inh – blocks human cytomegalovirus replication; activity change, negative = inhibition, % at 57.5 µM; HFF cells, HCMV-luciferase reporter, 72 h; active compounds read low; 4.5% of 410,000 active; in the data active = activity change below about -60%; inconclusive = no clear call, values can overlap the other calls; inactive = above about -39%
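Compounds were evaluated in HFFs infected with an HCMV luciferase reporter virus (MOI 1 PFU/cell). Luciferase in lysates collected 72 h post infection served as the replication measure.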
Pf growth 48h – inhibits P. falciparum growth in the first generation, 48 h; AID 504832; 5.9% of 310,000 active; P. falciparum luciferase growth in erythrocytes, 48 h; Potency, µM (highest dose often 28.7 µM), inactives show top-dose activity change, negative = inhibition, most hits filed as inhibitors; note: potency is the fitted concentration of half-maximal effect
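Luciferase-expressing P. falciparum in infected erythrocytes (2% hematocrit, 0.1% parasitemia final) in RPMI 1640/0.5% Albumax were exposed to compound for 48 hours at 37 C, 5% CO2; growth read as luminescence.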
HCV inhibitor – inhibitors of hepatitis C virus infection | Huh7.5.1 HCVcc-Cre infection, luciferase reporter, 44 h | Potency, µM (highest dose often 41.8 µM), inactives show at the top dose activity change, negative = inhibition, usual class: inhibitors | 3.4% of 340,000 active | AID 651820; note: potency is the fitted concentration of half-maximal effect
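Seed cells (1,000/well) for 4 h; treat with compound and infect with HCVcc-Cre, moi about 0.5. Incubate 44 h, then detect luciferase activity.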
Pf growth 96h – inhibits malaria parasite growth, 96 h; Potency, µM (top dose mostly 28.7 µM), for inactives: at the highest dose activity change, negative = inhibition, hits mostly inhibitors; P. falciparum luciferase reporter growth, 96 h; 6.9% of 320,000 active; note: potency is the fitted concentration of half-maximal effect
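Two-generation exposure (96 h) targets delayed-death phenotype. Reporter parasites carrying integrated firefly luciferase, in red cells at 2% hematocrit and 0.05% parasitemia final, kept at 37 C, 5% CO2; luminescence loss indicates inhibition.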
Active calls of the source: *; ? = inconclusive; · = no result shown; ! = not confirmed by another sample. Unless noted, calls come from the whole dose curve; as a rule, active = well fitted inhibition curve with a large enough effect; inconclusive = small, poorly fitted or top-dose-only effect, or another doubt; inactive = no such curve, though single readings can be large or run the other way. % is set by controls: 0 for no effect and ±100 for the full control effect.

SMILES	HCMV inh	Pf growth 48h	HCV inhibitor	Pf growth 96h
CCOc1ccc(NC(=O)Cn2c(=O)nc(-c3ccccc3)c3ccccc32)cc1	69.7	·	·	·
Cc1ccc(-c2nc3n(n2)C(c2ccccc2Cl)C=C(c2ccc(Cl)cc2)N3)cc1 (centres undefined)	-3.9	·	·	·
CCN(CC)CCNC(=O)c1cc2c(-c3cccc(OC)c3)nn(C)c2s1	-78.4*!	1.47µM*	12.6µM*	?
O=S(=O)(NCc1nc2cccnc2n1Cc1ccccc1Cl)c1ccc(F)c(Cl)c1	-20.9	·	·	·
CCCCCC(C)NC(=S)NC(=O)c1cc(S(=O)(=O)N2CCOCC2)ccc1C (centres undefined)	-62.5*	?	?	11.7µM*
CC1(C(=O)NCc2ccccc2)Oc2ccccc2NC1=O (centres undefined)	27.7	9.2%	-10.4%	·
Cc1ccc(C(C[N+](=O)[O-])c2c(N)n(C)c(=O)n(C)c2=O)cc1 (centres undefined)	56.7	?	12.8%	?
O=C(Cn1cc(C(F)(F)F)ccc1=O)N1CCCc2ccccc21	28.9	·	6.6%	·
COC(=O)c1scc(C)c1NC(=O)c1ccc(Cl)cc1	·	-6.1%	?	42.2%
COc1ccc(C(=O)NCc2ccccc2CN2CCCC2)cc1S(=O)(=O)Nc1ccc(C)cc1	-11.3	10.4µM*	?	4.15µM*
Cn1nc(-c2ccccc2F)c2cc(C(=O)Nc3ccc4c(c3)OCCO4)sc21	114.5	·	-59.3%	-5.4%
COc1ccc(-c2cc(C(=O)Nc3cccnc3)c3ccccc3n2)cc1OC	127.5	?	-2.9%	45.7%
CCOC(=O)c1nc(NCc2ccccc2)c2ccccc2n1	-39.8	-0.2%	-28.2%	-3.7%
COc1cc2c(cc1OC)CN(C(=O)c1cc(C3CC3)nn1-c1ccccc1)CC2	-37.0	?	?	5.86µM*
COC(=O)c1cc(NC(=O)c2nn(C)c3c2CSc2ccccc2-3)cc(C(=O)OC)c1	-8.4	·	·	·
Cc1ccccc1CN1CCN2C(C(=O)NCC3CCOCC3)=COC2=NC1=O	-0.3	·	·	·
COc1ccc(N2CCN(C(=O)NC34CC5CC(CC(C5)C3)C4)CC2)cc1	-8.6	·	?	5.22µM*
Cn1nc(C(=O)Nc2cc(Cl)ccc2N2CCCC2)c2ccccc2c1=O	-13.9	11.7µM*	?	13.1µM*
Cc1ccc(Oc2nc3ccccn3c(=O)c2/C=C(\C#N)c2nc3ccccc3s2)c(C)c1	3.0	·	·	·
CC(C)c1ccc(CNc2nc(-c3ccco3)nn2S(=O)(=O)c2ccc3ccccc3c2)cc1	24.9	·	·	·
CCCCCCCN1C(N(C)C)=NC[C@@H]1Cc1ccccc1	-20.5	4.65µM*	?	?
Cc1nn(CCCC(=O)Nc2cccc(F)c2)c(=O)c2c1sc1ccccc12	-20.4	·	·	·
CCCCNC(=O)N1CCN(C(c2ccccc2)c2ccccc2)CC1	·	?	-3.3%	?
CC(C)(C)OC(=O)[C@H](CCCCN)NC(=O)c1nc[nH]c1C(=O)NCCCCCN	0.4	-17.5%	31.9%	23.0%
COc1ccc(C2c3ccc4ccccc4c3Oc3ncn(CCCN(C)C)c(=N)c32)cc1 (centres undefined)	-63.8*	1.65µM*	?	1.65µM*
SMILES	HCMV inh	Pf growth 48h	HCV inhibitor	Pf growth 96h
Cc1ncc([N+](=O)[O-])n1CCOC(=O)NC(Nc1ccc(F)cc1)C(Cl)(Cl)Cl (centres undefined)	-13.3	8.28µM*	-0.9%	6.57µM*
Cc1cccc(NC(=O)c2ccc(CNS(=O)(=O)c3ccc4c(c3)C(C)(C)C(=O)N4C)cc2)c1	-6.7	·	·	·
COc1ccc(NC(=O)CN(C)C(=O)c2ccc(-c3cccc(C(F)(F)F)c3)o2)cc1	-3.5	?	-10.7%	0.37µM*
CNC(=O)Cn1ncc2c(C)n(Cc3ccc(C)cc3)c(C)c2c1=O	-2.4	-16.1%	6.8%	32.8%
CC1CCCCC1NC(=S)Nc1cccc(S(=O)(=O)N(C)C)c1 (centres undefined)	-68.5*	?	3.4%	-27.7%
Cc1nc2ccccn2c(=O)c1NC(=O)c1ccc(F)c(F)c1	-17.3	·	·	·
COc1ccc(S(=O)(=O)Nc2cc3[nH]c(=O)oc3cc2C)cc1	?	16.7%	-20.5%	8.28µM*
COCCNc1nc2c(c(=O)n(C)c(=O)n2C)n1Cc1c(F)cccc1Cl	-18.7	·	·	·
Nc1nonc1-n1nnc(C(=O)N/N=C/c2cccs2)c1-c1ccc2c(c1)OCO2	?	0.928µM*	-3.4%	0.294µM*
Cc1cccc(CNc2nc3cnc(-c4cccc(F)c4)cc3n2C)c1	17.1	·	·	·
Cn1c(=O)c2c(nc(CN3CCN(C(=O)c4ccco4)CC3)n2Cc2cccc(Cl)c2)n(C)c1=O	26.5	4.65µM*	-13.8%	-5.6%
COc1ccc(C(=O)c2cnc3ccc(C)cc3c2S(=O)(=O)c2ccccc2)cc1	-98.2*	·	·	·
CCc1ccc(CNC(=O)Cn2ccc3cc(S(=O)(=O)N4CCCCCC4)ccc32)cc1	3.9	·	·	·
CCCC(=O)C1=C(c2cccc(OC)c2)N(C(=O)CCC)n2c(C)nnc2S1	-95.2*	·	·	·
COc1ccc(OC)c(C(c2nnnn2Cc2ccccc2)N2CCN(C)CC2)c1 (centres undefined)	-12.6	-11.1%	5.9%	3.0%
COc1ccc(NC(=O)c2ccc([N+](=O)[O-])o2)cc1	-101.4*	?	?	0.0%
O=C(N/N=C/c1ccc(O)c2ncccc12)c1cccc(Br)c1	-98.9*	?	3.55µM*	37.6%
O=C(NC1CCCC1)C1C(c2ccc(C(F)(F)F)cc2)=Nc2ccccc2N1C(=O)c1cccc(C(F)(F)F)c1 (centres undefined)	61.8	·	·	·
Cc1cccc(CN2CCC(C(=O)Nc3cccc(-c4cscn4)c3)CC2)n1	?	?	-0.8%	-15.5%
CC(C)(C)NC(=O)Cn1c(=O)oc2cc(S(=O)(=O)N3CCc4ccccc43)ccc21	-9.5	·	-23.6%	1.47µM*
COc1ccc(C(C(=O)NCC2CCCO2)N(C(=O)c2snc(C(N)=O)c2N)c2ccccc2)cc1OC (centres undefined)	-9.9	?	-16.0%	?
Cc1ccccc1NC(=O)c1cccc2nc3ccccc3nc12	-73.2*	?	?	?
Cc1ccccc1C(=O)N1CCN(c2ccc(NC(=O)c3cccnc3)cc2)CC1	-9.9	-14.9%	0.6%	63.3%
CN1C(=O)CSc2ccc(NC(=O)NCc3cccnc3)cc21	-60.9*	-27.6%	?	-27.3%
O=C(Nc1cc(C(F)(F)F)cc(C(F)(F)F)c1)O[C@@H]1c2ccccc2[C@@H]2Cc3csc[n+]3[C@H]12	8.6	·	·	·
SMILES	HCMV inh	Pf growth 48h	HCV inhibitor	Pf growth 96h
O=C(CN(Cc1ccccc1Cl)C(=O)CCC(=O)Nc1nccs1)NCC1CCCO1 (centres undefined)	10.5	6.6%	2.7%	?
COCC(C)NC(=S)NC(=O)c1cc(S(=O)(=O)N2CCOCC2)ccc1C (centres undefined)	?	1.8%	-11.1%	0.7%
CCCC(O)(c1ccc(OC)cc1)C(CN1CCOCC1)c1ccc(Cl)cc1 (centres undefined)	16.3	?	-10.4%	-13.0%
COc1cccc(-c2cc(C(=O)Nc3ccccc3)c3ccccc3n2)c1	-34.2	·	-13.9%	·
Cc1ccc(N2C(=O)N3[C@H](c4ccc(F)cc4)[C@@H]4C(=O)N(C5CCCCC5)C(=O)[C@@H]4[C@]3(Cc3ccccc3)C2=O)cc1	1.5	0.0%	15.0%	11.7µM*
CCOC(=O)Cn1c(=O)n(-c2ccccc2OC)c2nc(-c3ccc(C(C)C)cc3)nc(C(N)=O)c21	5.8	·	·	·

Source: PubChem
